High-throughput results from PubChem.
HPGD block – HPGD (human) dehydrogenase inhibition; AID 894; P15428; Potency, µM, for the others: top-dose activity change, negative = inhibition, most hits filed as inhibitors; 150,000 compounds, 4.3% hits; purified HPGD, NADH fluorescence kinetic, PGE2 substrate
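NADH formation kinetics: reaction with 30 uM PGE2 and 1 mM NAD+ (final), 20 nM enzyme, Tris-HCl pH 8 with Tween 20, after 15 min compound preincubation at room temperature. Fluorescence change, last versus first of five reads.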
Tau FP inhib – tau fibrillization inhibition (FP); 280,000 compounds, 0.39% hits; Potency, µM (top dose mostly 57.7 µM), for inactives: top-dose activity, negative = inhibition, actives largely listed as inhibitors; K18 P301L tau heparin fibrillization, Alexa594 FP, 6 h; P10636; active = well fitted curve in the direction sought with a large enough effect; inconclusive = small, poorly fitted or top-dose-only effect, or another doubt; inactive = no such curve, though single readings can be large; an effect the other way counts as inactive or inconclusive; also: nearly all actives have a fitted effect of over 55% in size
Target sequence (P10636 561-689 P618L limits assumed): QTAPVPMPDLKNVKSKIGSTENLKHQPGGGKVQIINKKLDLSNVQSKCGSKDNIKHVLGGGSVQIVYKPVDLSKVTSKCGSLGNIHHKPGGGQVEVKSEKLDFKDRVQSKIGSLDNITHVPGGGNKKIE
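Steps: dispense K18 P301L tau (15 uM plus 0.24 uM Alexa 594 tracer, final) in pH 7 sodium acetate; add compound; add heparin (20 uM final); incubate 6 hr, 37 C; add ThT (30 uM final); after 1 hr ambient, read FP.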
Tau fluor cs – counter-screen for tau fibril formation inhibitors. tau K18 P301L Alexa594 fluorescence, heparin fibrillization. Potency, µM (doses to about 57.7 µM), inactives show top-dose activity change, negative = decrease. AID 1463. 280,000 compounds, 0.93% hits; active = well fitted curve in the direction sought with a large enough effect; inconclusive = small, poorly fitted or top-dose-only effect, or another doubt; inactive = no such curve, though single readings can be large; an effect the other way counts as inactive or inconclusive; also: nearly all actives have a fitted effect of over 55% in size
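Human K18 P301L tau (15 uM unlabeled plus 0.24 uM Alexa 594-labeled, final) in 100 mM sodium acetate pH 7 was mixed with compound and 20 uM heparin and incubated 6 hr at 37 C.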
Tau ThT inhib – blocks human tau fibril formation measured by thioflavin T; Potency, µM (highest dose often 57.4 µM), without a hit: at the top dose activity, negative = inhibition, most hits filed as inhibitors; recombinant tau K18 P301L (four-repeat tau fragment), heparin-induced fibrillization, ThT fluorescence; 270,000 compounds, 2.1% hits; active = well fitted curve in the direction sought with a large enough effect; inconclusive = small, poorly fitted or top-dose-only effect, or another doubt; inactive = no such curve, though single readings can be large; an effect the other way counts as inactive or inconclusive; also: nearly all actives have a fitted effect of over 55% in size
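In this qHTS, human K18 P301L tau is incubated with compound and heparin for 6 hr at 37 C, and Thioflavin T fluorescence then reports fibril load.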
JMJD2E inh – JMJD2E (human) inhibition. JMJD2E catalytic domain, FDH-coupled NADH fluorescence (FDH is formaldehyde dehydrogenase). Potency, µM (doses to about 57.1 µM), inactives show at the highest dose activity change, negative = inhibition, usual class: inhibitors. 230,000 compounds, 1.6% hits;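 also: 0% = wells with enzyme and -100% = buffer wells without enzyme; nearly all actives have a fitted effect of over 50% in size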
ALDH1A1 inh – blocks purified human ALDH1A1 activity. Purified ALDH1A1, NADH fluorescence, propionaldehyde substrate. Potency, µM (doses to about 75.3 µM), for inactives: top-dose activity, negative = inhibition, usual class: inhibitors. 220,000 compounds, 7.3% hits. AID 1030;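 also: plate controls were no enzyme wells and a reference inhibitor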
Target sequence (P00352 whole entry, looked up): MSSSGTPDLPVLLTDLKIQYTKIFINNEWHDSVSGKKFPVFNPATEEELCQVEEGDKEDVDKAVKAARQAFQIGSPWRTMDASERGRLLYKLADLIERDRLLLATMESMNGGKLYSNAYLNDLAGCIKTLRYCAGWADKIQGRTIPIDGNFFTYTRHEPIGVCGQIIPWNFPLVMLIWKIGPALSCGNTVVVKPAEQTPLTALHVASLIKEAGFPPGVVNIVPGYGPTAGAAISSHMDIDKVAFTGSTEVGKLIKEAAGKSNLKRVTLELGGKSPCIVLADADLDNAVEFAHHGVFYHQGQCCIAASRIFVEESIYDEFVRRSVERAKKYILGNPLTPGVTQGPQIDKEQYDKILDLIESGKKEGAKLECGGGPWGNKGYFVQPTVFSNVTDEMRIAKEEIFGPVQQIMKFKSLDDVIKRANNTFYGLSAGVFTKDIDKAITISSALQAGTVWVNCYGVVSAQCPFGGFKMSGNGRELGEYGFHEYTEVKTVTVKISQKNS
Starred values were filed as active, the others as inactive; ? = inconclusive; · = no result given; [ ] = another dose, or the depositor's remark. Shown are actives, neighbours in structure and some others; about 9.9% of the full set was active somewhere. Unless noted, calls follow the shape of the dose curve; as a rule, active = well fitted inhibition curve with a large enough effect (not every such curve was filed as active); inconclusive = small, poorly fitted or top-dose-only effect, or another doubt; inactive = no such curve, though single readings can be large or run the other way. Unless noted, % is scaled to controls: 0 for no effect and ±100 for the full control effect; potency is read from the fitted curve at half-maximal effect.

SMILES | HPGD block | Tau FP inhib | Tau fluor cs | Tau ThT inhib | JMJD2E inh | ALDH1A1 inh
O=C1C2CCCN2C(=O)N1CCCCN1CCN(CCO)CC1 (stereo unspecified) | 0% | 14% | 11% | 3% | -3% | ?
Cc1ccccc1NC(=O)CSCCN1C(=O)c2ccccc2C1=O | ? | -4% | -11% | -4% | 1% | ?
COc1ccc(CNC(=O)C(=O)NCC2OCCN2S(=O)(=O)c2ccc3c(c2)OCCO3)cc1 (stereo unspecified) | -6% | 7% | -10% | -8% | -5% | -12%
CCOc1ccc(NC(c2ccccn2)c2oc(CO)cc(=O)c2O)cc1 (stereo unspecified) | · | -9% | -11% | ? | 22µM* | ?
CC(C)(C)C1=C[C@@H](CO)C[C@@H](CO)C1 | -11% | 0% | 7% | 6% | 2% | 28µM*
CCN(CC)c1ccc(/C=N/Nc2ccc(C)cc2)c(O)c1 | 32µM* | -15% | ? | 25µM* | ? | 10µM*
CN(O)/C=C/C(=O)c1ccc(Br)cc1 | · | -2% | -6% | ? | 0% | 13µM*
O=C(O)c1cc(/C=C/c2ccc(N3CCOCC3)c([N+](=O)[O-])c2)nc2ccccc12 | · | -5% | -22% | 14µM* | -3% | ·
CC(=O)c1cccc(NC(=O)Cc2ccc3c(c2)CCCC3)c1 | 25µM* | -7% | -12% | -4% | 1% | 13µM*
COc1ccc(CS(=O)(=O)c2nc(C)cc(C)c2S(C)(=O)=O)cc1 | · | -5% | 7% | 4% | 1% | 7%
N#CCSc1nc2[nH]ncc2c(=O)n1-c1ccccc1Br | ? | -5% | 7% | 7% | 6% | ?
CSc1cccc(NC(=O)COc2ccccc2)c1 | 18µM* | 2% | -8% | -15% | -4% | ?
O=C(CSC1=N/C(=C/c2ccco2)C(=O)N1c1ccc(OC(F)F)cc1)NC1CCS(=O)(=O)C1 (stereo unspecified) | · | ? | -25% | 28µM* | 0% | ?
O=c1c2cccnc2n(Cc2ccccc2F)c(=O)n1Cc1ccccc1Cl | · | ? | -24% | -1% | · | ·
COCCNC(=O)CSc1nnc(-c2ccccc2)c(-c2ccccc2)n1 | · | 1% | 8% | 10% | -9% | 22µM*
COc1cc2c3c(c1)C(C)CC(C)(C)N3C(=O)C2=O (stereo unspecified) | · | 5% | -22% | ? | 12% | 0.14µM*
CCOc1ccc(CC(=O)Nc2nnc3n2CCS3)cc1 | · | 4% | 3% | 6% | · | ·
O=c1[nH]c2ccccc2c(O)c1O | · | 7.1µM* | -23% | 3.2µM* | ? | 0.56µM*
N#Cc1ccc(CSc2nc3c(c(=O)[nH]2)CCCC3)cc1 | · | -4% | 6% | 6% | · | ·
CSc1ccc(C(=O)C2CCCN(C(=O)c3csc(C(C)=O)c3)C2)cc1 (stereo unspecified) | · | 5% | -4% | -6% | 5% | 2µM*
O=c1[nH]n2c(=O)c3c([nH]c2c1N=Nc1cccc(C(F)(F)F)c1)CCCC3 | -27% | 0% | -25% | 2.8µM* | -24% | 0%
COc1ccccc1NC(=O)CSC(N)=O | -4% | ? | -20% | 32µM* | -4% | 1.6µM*
CCOC(=O)c1sc2nc(SCC#N)n(CCCN3CCCC3=O)c(=O)c2c1C | ? | 0% | -7% | -9% | -1% | 0.79µM*
O=C(CSc1nnc(-c2cccc(F)c2)c(-c2cccc(F)c2)n1)NC1CCCCC1 | · | -6% | -8% | 2% | · | ·
CN(C)c1ccc(NC(=O)CCSc2nc(-c3ccco3)cc(C(F)(F)F)n2)cc1 | · | 1% | ? | ? | · | ·
SMILES | HPGD block | Tau FP inhib | Tau fluor cs | Tau ThT inhib | JMJD2E inh | ALDH1A1 inh
Cc1ccc(N(Cc2cc3ccc(C)cc3[nH]c2=O)C(=O)c2ccco2)c(C)c1 | · | -5% | 0% | -12% | ? | ·
N#CC(c1ccc(=O)[nH]n1)c1ccc(Cl)cc1Cl (stereo unspecified) | · | 5% | -1% | -5% | 0% | -1%
Cc1ccc(-c2nc3ccccc3n2C)o1 | ? | 3% | -3% | ? | ? | ?
COc1ccc(OC)c(NC(=O)c2c(NCc3ccc(C)o3)sc3c2CCC(C)C3)c1 (stereo unspecified) | · | -10% | ? | ? | · | ·
CC(C)C(C)(C#N)NC(=O)CSc1nc2scc(-c3ccc(F)cc3)c2c(=O)n1Cc1ccccc1 (stereo unspecified) | · | -3% | -21% | -8% | -9% | ?
COc1cccc(/C=N/Nc2ncnc(Cl)c2N)c1O | -10% | 16% | -18% | ? | 25µM* | 3%
Cc1ccc(C)n1-n1cnc2sc(-c3ccccc3)cc2c1=O | 28µM* | -3% | -9% | -12% | -14% | ?
C/C(=N\NC(=O)CSc1nc2ccccc2s1)c1ccco1 | -26% | -5% | -8% | ? | 7% | 2.8µM*
Cc1ccc(OCC(=O)Nc2cccc(C(=O)OCc3cc(=O)n4nc(C)sc4n3)c2)cc1 | · | -1% | -13% | ? | · | ·
Cc1ccc(Cl)cc1Nc1nc(-c2sc(NC(=O)C(C)(C)C)nc2C)cs1 | -10% | 3% | ? | ? | -10% | ?
CCCCN1CC[C@@H]2C=CC[C@H](C(=O)OC)[C@@H]2C1=O | -2% | 7%[81.3 µM] | -10%[81.3 µM] | -10%[81.4 µM] | · | -1%[120 µM]
CC(C)NC(=O)NC(=O)COC(=O)C1(C)CC1(Cl)Cl (stereo unspecified) | · | 6% | 5% | 3% | 2% | 8%
CCOC(=O)C1CN(S(=O)(=O)c2ccc(OC)cc2)c2cc(S(=O)(=O)CC)ccc2O1 (stereo unspecified) | -1% | 5% | -6% | -2% | 1% | ?
Clc1ccccc1-c1nnc2sc(-c3ccncc3)nn12 | -17% | -4% | -11% | -14% | 0% | -5%
O=C1NC(=O)/C(=C\c2ccc(O)cc2O)S1 | · | -6% | -28% | ? | 16µM* | -15%
COc1cc(/C=C2/NC(=O)N(c3cccc(Cl)c3)C2=O)ccc1O | · | 14% | -19% | -16% | -14% | 1%
CC[C@H](NC(=O)c1c(C)c(-c2ccccc2)nc2ccccc12)c1ccccc1 | -30% | 1% | -12% | -11% | -7% | 5µM*
COC(=O)c1ccc(NC(=O)Nc2ccc(OC)c(OC)c2)cc1 | · | 16% | ? | ? | 5% | 3%
CC1Cc2cc(S(=O)(=O)CCC(=O)NCc3ccccc3Cl)ccc2N1C(=O)C1CC1 (stereo unspecified) | · | 2% | 1% | 6% | · | ·
CSc1ccc(/C=C/c2nc3ccccc3n2S(=O)(=O)c2ccc(Br)cc2)cc1 | · | ? | 32µM*[quencher] | 3% | · | ·
FC(F)(F)c1ccccc1-c1nccc(NCCN2CCOCC2)n1 | · | · | · | · | · | 15%
COc1ccc(OC)c(N2Cc3ccccc3C2)c1 | -18% | -11% | -13% | ? | -6% | -19%
COc1ccc(NC(=O)c2ccc3c(c2)CCN3S(=O)(=O)c2ccc(C)cc2)cc1Cl | · | ? | -29% | 4% | · | ·
